Screening data (PubChem BioAssay)
The full list was thinned out, with hits kept by preference.
PD-1 reversal: reversal of PD-1 mediated T-cell inhibition; primary human CD4 T cells, PD-L1 beads, CellTiter-Glo 96 h; activation, % (no concentration beside the values); 29,000 tested, under 10 active; AID 2316; call rule not given here;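 note: 0% = median vehicle wells and 100% = positive control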
NOMO-1 viab: STK33 inhibitor candidate reducing NOMO-1 cell viability; AID 2330; inhibition, % (test concentration not listed); NOMO-1 AML viability, CellTiter-Glo luminescence, 72 h; 37,000 tested, 7.5% active; in the data active = inhibition above about 80%; inconclusive = no clear call, values can overlap the other calls
ROS inducer: cancer cell ROS induction; U2OS ROS induction, H2DCF-DA fluorescence; ROS induction (% of piperlongumine), % at 10 µM; 46,000 tested, 2% active; in the data active = ROS induction above about 79%, passing the limit was not always enough; inconclusive = no clear call, values can overlap the other calls;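 note: 0% = DMSO vehicle median and 100% = reference compound median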
Active calls of the source: *; ? = inconclusive; . = no result given.

SMILES | PD-1 reversal | NOMO-1 viab | ROS inducer
COC(=O)c1cccc(NC(=O)CSc2nnc(-c3cc(OC)cc(OC)c3)o2)c1 | 1 | -4 | -9
C[C@H]1CN([C@@H](C)CO)C(=O)Cc2cc(NS(=O)(=O)c3ccc(F)cc3)ccc2O[C@H]1CN(C)CC1CCCCC1 | -6 | 115* | 14
Cc1ccc(S(=O)(=O)Nc2ccc3c(c2)C(=O)N([C@@H](C)CO)C[C@@H](C)[C@H](CN(C)Cc2ccc(Oc4ccccc4)cc2)O3)cc1 | . | 57 | 14
C[C@@H]1CN([C@H](C)CO)C(=O)c2cc(NC(=O)c3ccncc3)ccc2O[C@H]1CN(C)Cc1ccc(-c2ccccc2)cc1 | -2 | 93* | 21
C[C@@H]1CN([C@H](C)CO)C(=O)Cc2cc(NC(=O)Nc3cccc4ccccc34)ccc2O[C@H]1CN(C)Cc1ccc(C(=O)Nc2ccccc2N)cc1 | -2 | -20 | 16
COc1ccc(S(=O)(=O)Nc2ccc3c(c2)C(=O)N([C@H](C)CO)C[C@H](C)[C@@H](CN(C)S(=O)(=O)c2ccc(C)cc2)OCCCC[C@@H](C)O3)cc1 | . | 48 | 20
C[C@@H]1CN([C@H](C)CO)C(=O)Cc2cc(NS(=O)(=O)c3ccc(F)cc3)ccc2O[C@H]1CN(C)Cc1ccc(-c2ccccc2)cc1 | -3 | 89* | 65
O=C(CCc1ccccc1)Nc1ccc(-c2nc3ccccc3o2)cc1 | . | . | 4
Cc1ccc(S(=O)(=O)Nc2ccc3c(c2)CC(=O)N([C@H](C)CO)C[C@H](C)[C@H](CN(C)CC2CCCCC2)O3)cc1 | -2 | 99* | 15
CCOC(=O)c1ccc(SC)cc1OC | -1 | 3 | 7
OC(c1ccccc1)c1nc2ccccc2n1Cc1ccccc1 (centres undefined) | . | . | -3
Cc1ccc(-c2nc(NCCC3=CCCCC3)c3ccccc3n2)cc1 | . | . | 21
COc1ccc(C(NC(C)=O)c2ccc3cccnc3c2O)cc1OC (centres undefined) | -11 | 107* | -20
C[C@@H]1CN([C@@H](C)CO)C(=O)c2cccc(NC(=O)NC3CCCCC3)c2O[C@H]1CN(C)CC1CC1 | . | 25 | 3
C[C@@H]1CN([C@@H](C)CO)C(=O)Cc2cc(NC(=O)Nc3ccccc3)ccc2O[C@@H]1CN(C)Cc1ccccc1 | 1 | 23 | 68
COc1ccc(OC(C)C(=O)Nc2cc(OC)cc(OC)c2)cc1 (centres undefined) | 1 | 36 | 15
O=C(CC1(O)C(=O)N(Cc2cccc3ccccc23)c2ccccc21)c1ccco1 (centres undefined) | . | 111* | .
CCNc1cc(N)[n+](CC)c2n[nH]c(N)c12 | 0 | 106* | -7
N/C(=N/O)c1ccccc1N | . | . | -6
C[C@@H]1CN([C@H](C)CO)C(=O)c2cc(NS(=O)(=O)c3ccc(F)cc3)ccc2O[C@@H]1CN(C)Cc1ccccc1 | 0 | -11 | 18
C=C1C(=O)O[C@@H]2[C@H]3C(C)=CC(=O)C3=C(C)C[C@H](O[C@@H]3O[C@H](CO)[C@@H](O)[C@H](O)[C@H]3O)[C@@H]12 | 2 | 3 | 2
COc1ccc(CN(C)C[C@@H]2Oc3c(NC(=O)Nc4ccc(C(F)(F)F)cc4)cccc3C(=O)N([C@@H](C)CO)C[C@H]2C)cc1 | -8 | 116* | 41
COc1c(C)c(O)c(C)c(O)c1C(=O)CCc1ccccc1 | -1 | 45 | -1
Cc1cc(OCC(=O)N(Cc2ccc(Cl)cc2)Cc2ccco2)cc(C)c1Cl | . | . | 14
C[C@@H]1CN([C@H](C)CO)C(=O)c2cccc(NC(=O)C3CC3)c2O[C@@H]1CN(C)Cc1ccc(C(F)(F)F)cc1 | 1 | -1 | -14
SMILES | PD-1 reversal | NOMO-1 viab | ROS inducer
COc1ccc(C2(CNC(=O)c3ccc(OC)c([N+](=O)[O-])c3)CCCC2)cc1OC | -3 | 14 | 2
Fc1ccc(-n2cc(-c3ccccc3)c3c(NCCC4=CCCCC4)ncnc32)cc1 | . | . | 31
Cc1ccc(OCC(=O)Nc2cccc(-c3nc4ccccc4[nH]3)c2)cc1 | 0 | 7 | -3
C[C@@H]1CN([C@@H](C)CO)C(=O)c2cc(NC(=O)Nc3ccc4c(c3)OCO4)ccc2O[C@H]1CN(C)Cc1ccc(Cl)c(Cl)c1 | -1 | 95* | 35
O=[N+]([O-])c1ccccc1-c1ccc(-c2nn3c(-c4ccccc4)nnc3s2)o1 | -2 | 65 | 174*
C[C@H](CO)N1C[C@H](C)[C@H](CN(C)Cc2ccc(-c3ccccc3)cc2)Oc2c(NC(=O)c3ccncc3)cccc2C1=O | . | 54 | 63
C[C@H]1CN([C@@H](C)CO)C(=O)CCCn2nncc2CO[C@@H]1CN(C)CC1CC1 | . | . | 71
CCOC(=O)c1nnn2c1nc(N(CC)CC)c1ccccc12 | 0 | 8 | 37
COc1ccc(C(C)C)cc1S(=O)(=O)n1cnc2ccccc21 | -3 | 123* | 29
C[C@H](CO)N1C[C@H](C)[C@H](CN(C)Cc2ccc(C(F)(F)F)cc2)Oc2ccc(NC(=O)Nc3ccccc3)cc2CC1=O | . | 86* | 9
COc1ccc(Br)cc1CNC(=O)c1cc(-c2ccccc2)n(C)c1C | . | . | -16
Cc1nn(-c2ccccc2)c(-n2cccc2)c1C(=O)N1CCCC1 | . | . | -10
OC(CNC1CCCC1)Cn1c2ccc(Cl)cc2c2cc(Cl)ccc21 (centres undefined) | -17 | 119* | .
CCCC(NS(=O)(=O)c1ccc(C)cc1)C(=O)O (centres undefined) | . | 0 | .
C[C@@H]1CN([C@@H](C)CO)C(=O)c2cccc(NC(=O)Nc3ccc(C(F)(F)F)cc3)c2O[C@@H]1CN(C)Cc1ccc(Cl)c(Cl)c1 | -3 | ? | 25
COc1ccccc1NC(=O)C1C=C2C=CC=CC2OC1=Nc1ccccc1F (centres undefined) | 0 | 40 | 47
Cc1ccc(S(=O)(=O)/C(C#N)=C/C2=Cc3ccccc3OC2)cc1 | . | . | 15
C[C@@H]1CN([C@H](C)CO)C(=O)c2cccc(NC(=O)c3ccc(-c4nccs4)cc3)c2O[C@@H]1CN(C)Cc1ccc(Oc2ccccc2)cc1 | -5 | 89* | ?
C[C@@H]1CN([C@H](C)CO)C(=O)Cc2cc(NC(=O)CCC(F)(F)F)ccc2O[C@H]1CN(C)Cc1ccc(Oc2ccccc2)cc1 | -4 | 94* | 32
Cc1ccc(-n2nc(C)c3c(C)c(CCC(=O)NCc4cccs4)c(C)nc32)cc1 | . | . | 34
C[C@H]1CN([C@@H](C)CO)C(=O)Cc2cc(NC(=O)Nc3ccc(F)cc3)ccc2O[C@H]1CN(C)CC1CCCCC1 | -1 | 105* | 30
CCc1ccc(N=Cc2c(O)n(-c3ccccc3)c(=O)c3ccccc23)cc1 | 0 | 120* | -4
C[C@@H]1CN([C@@H](C)CO)C(=O)c2cccc(NC(=O)Nc3ccc(C(F)(F)F)cc3)c2O[C@H]1CN(C)C(=O)NC1CCCCC1 | -3 | 73 | 18
O=C(Oc1ccccc1/C=C1/N=C2CCCCCN2C1=O)c1ccccc1Cl | . | . | 61
Cc1ccc2cccc(OCc3nnc(SCC(N)=O)n3C)c2n1 | 1 | -5 | -4
SMILES | PD-1 reversal | NOMO-1 viab | ROS inducer
COc1cccc(NC(=O)CSC2=Nc3ccccc3C3=NC(C(C)C)C(=O)N23)c1 (centres undefined) | . | . | 33
CC(=O)NCCc1ccc(S(=O)(=O)N(C)C)cc1 | . | . | -12
C[C@@H]1CN([C@H](C)CO)C(=O)c2cc(NS(=O)(=O)c3ccccc3)ccc2O[C@@H]1CN(C)Cc1ccc(Oc2ccccc2)cc1 | -3 | 71 | 11
Cc1cc2c(cc3c(SCc4ccccc4)nncn32)o1 | . | . | -2
Cc1ccc(S(=O)(=O)N(C)C[C@H]2Oc3ccc(NS(=O)(=O)c4ccc(Cl)cc4)cc3CC(=O)N([C@@H](C)CO)C[C@H]2C)cc1 | -2 | 49 | 212*
O=C(O)COc1ccc(C(=O)Nc2ccc(F)cc2)cc1 | 0 | 38 | ?
COc1cccc(-c2nc(-c3ccccc3)[nH]c2-c2cccc(OC)c2)c1 | . | . | 69
O=C(c1ccc(O)cc1)N1Cc2ccccc2NC1=S | 2 | 0 | 11
On1c(-c2ccccc2Cl)nc2c1CCc1nonc1-2 | 0 | -10 | -10
